The target of test [1] is DNA dC->dU-editing enzyme APOBEC-3G (Homo sapiens) (UniProt Q9HC16). Kind of test: qHTS for inhibitors of Vif-A3G interactions: Validation (AID 588379). Further: 0% is about no effect. Summed up: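 HeLa cells stably expressing Vif and A3G-eYFP, 700 cells/well, incubated overnight at 37 deg C, then exposed to compound overnight at 37 deg C. Inhibition of Vif-mediated degradation read as increased yellow fluorescence (Ex 488/Em 500-530) by laser-scanning cytometry.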

For test [2], the target named is Estrogen receptor (Homo sapiens) (UniProt P03372). In words: qHTS assay for small molecule antagonists of estrogen receptor alpha signaling (AID 588513; active means well fitted curve in the direction sought with a large enough effect in the signal ratio, with a control signal flat, not every such curve was filed as active; the % refers to the signal ratio; further: on the % scale 0 is the no-effect control and ±100 the full control effect). The procedure, abridged:
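ER-alpha-UAS-bla GripTite HEK 293 cells in medium with 2% charcoal/dextran-treated FBS were preincubated 4 h at 37 C, dosed with compound (1:2 titration), stimulated with 0.5nM 17-beta-estradiol for 18 h, then read by CCF4 beta-lactamase fluorescence.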

Test [3] shares this target. In words: qHTS assay for small molecule agonists of estrogen receptor alpha signaling (AID 588514; calls by dose curve;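 further: 0% = vehicle only and 100% = reference agonist; nearly all actives have a fitted effect of over 70% in size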). The procedure, abridged: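 ER-alpha-UAS-bla GripTite HEK293 cells, 5000/well in 2% charcoal/dextran-stripped FBS medium, treated with compound titrations 18 h at 37 C. CCF4 beta-lactamase read by fluorescence after 2 h RT; normalised to 20 nM 17-beta-estradiol (100%) and DMSO (0%), Hill fit for EC50 and efficacy.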

Test [4] addresses Androgen receptor (Homo sapiens) (UniProt P10275). Kind of test: qHTS assay for small molecule agonists of androgen receptor signaling (AID 588515; active means well fitted curve in the direction sought with a large enough effect in the signal ratio, with a control signal flat; the % refers to the signal ratio; further: on the % scale 0 is the no-effect control and ±100 the full control effect). The settings on record: AR-UAS-bla HEK293, beta-lactamase ratio, agonist 16 h; stronger effect = higher value. Summed up: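 EC50 and efficacy came from Hill fits of titrations (up to 92 uM) normalized to 30 nM R1881 as 100% and DMSO as 0%. Compound exposure was 16 h at 37 C on AR-UAS-bla HEK293 cells, with a 405/460/530 nm CCF4 fluorescence read.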

The target in test [5] is Glucocorticoid receptor (Homo sapiens) (UniProt P04150). Kind of test: qHTS assay for small molecule agonists of glucocorticoid receptor signaling (AID 588532; active means well fitted curve in the direction sought with a large enough effect in the signal ratio, with a control signal flat; the % refers to the signal ratio;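 further: 100% = dexamethasone at 0.1 µM and 0% = DMSO only wells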). The settings on record: HeLa MMTV-bla, beta-lactamase ratio, agonist, 18 h; stronger effect = higher value; percent of dexamethasone control, DMSO zero. The procedure, abridged:
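Cells were plated and rested 3-5 h at 37 C, compounds were added in titration and incubated 18 h, then CCF4 substrate was loaded for 2 h at RT before reading blue/green fluorescence. EC50 came from Hill-equation fitting.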

For test [6], the target named is Peroxisome proliferator-activated receptor gamma (Homo sapiens) (UniProt P37231). In words: qHTS assay for small molecule agonists of peroxisome proliferator-activated receptor gamma signaling (AID 588536; active means well fitted curve in the direction sought with a large enough effect in the signal ratio, with a control signal flat, not every such curve was filed as active; the % refers to the signal ratio;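 further: 0% = DMSO basal wells and 100% = rosiglitazone at 2 µM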). Summed up: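 HEK293 UAS-bla reporter line, 1% charcoal/dextran FBS; titration, 16 h, 37 C; CCF4 loading 2 h RT; fluorescence 460/530 nm. Normalized to rosiglitazone 2 uM = 100%, DMSO = 0%.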

The target is the same in test [7]. In words: qHTS assay for small molecule antagonists of peroxisome proliferator-activated receptor gamma signaling (AID 588537; active means well fitted inhibition curve with a large enough effect in the signal ratio, with a control signal flat, not every such curve was filed as active; the % refers to the signal ratio;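 further: reporter cells co-stimulated with 50 nM rosiglitazone agonist during compound treatment; % of control where 0% means no effect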). The procedure, abridged:
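PPARγ-UAS-bla HEK293 cells (3000/well) in 1% charcoal/dextran-stripped FBS are treated with compound, then stimulated with 50 nM rosiglitazone for 16 h at 37 °C. Read-out is CCF4 β-lactamase fluorescence after 2 h at RT. IC50 comes from Hill fits normalised to rosiglitazone and DMSO.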

Test [8] in a line: qHTS assay for small molecule agonists of retinoid X receptor alpha signaling (AID 588544). The settings on record: HEK293T RXRa-UAS-bla, beta-lactamase reporter, 18 h; 530 nm emission.
Test [9] is described as follows: qHTS assay for small molecule antagonists of retinoid X receptor alpha signaling (AID 588546).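 Further: cells stimulated with 9-cis-retinoic acid as agonist; on the % scale 0 is the no-effect control and ±100 the full control effect.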 The settings on record: HEK293T RXRa-UAS-bla, beta-lactamase ratio, antagonist mode; measured here: W530 green channel, cytotoxicity proxy. Summed up: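 Beta-lactamase reporter inhibition, read as CCF4 fluorescence ratio (ex 405, em 460/530 nm) after 2 h at RT. HEK293T UAS-bla cells, 2500/well, were stimulated with 9-cis-RA at 500 or 100 nM final alongside test compound for 18 h at 37 C.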

Test [10] addresses Thyroid hormone receptor beta (Homo sapiens) (UniProt P10828). In words: qHTS assay for small molecule antagonists of thyroid hormone receptor beta signaling (AID 588547; active means well fitted inhibition curve with a large enough effect in the signal ratio, with a control signal flat, not every such curve was filed as active; the % refers to the signal ratio;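 further: cells stimulated with 0.4 nM T3 agonist during compound exposure; series mostly up to about 77 µM; on the % scale 0 is the no-effect control and ±100 the full control effect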). Particulars: TR-UAS-bla HEK293, beta-lactamase ratio, antagonist mode, 18 h. The procedure, abridged:
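TR-UAS-bla GripTite HEK293 cells in 2% charcoal/dextran FBS medium; compounds 0.59 nM to 92 uM with T3 at 0.4nM final, 18 h at 37 C. Beta-lactamase read by CCF4 fluorescence (460/530 nm); Hill fits gave IC50 and efficacy.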

The target in test [11] is Voltage-gated inwardly rectifying potassium channel KCNH2 (Homo sapiens) (UniProt Q12809). In words: qHTS Assay for Small Molecule Inhibitors of the Human hERG Channel Activity (AID 588834).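 Further: top concentration of the series differs between compounds; on the % scale 0 is the no-effect control and ±100 the full control effect; lower thallium flux fluorescence means stronger hERG block; nearly all actives have a fitted effect of over 50% in size.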 Summed up: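 U2OS cells transduced with hERG via BacMam (MOI ~100), plated 2000/well, loaded with FluxOR thallium dye, compound ~10 min, then stimulation buffer; fluorescence decrease read kinetically; AC50 from Hill fits.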

The target in test [12] is Luciferin 4-monooxygenase (Photinus pyralis) (UniProt P08659). Kind of test: Biochemical firefly luciferase enzyme assay for NPC (AID 624030).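 Further: purified P. pyralis luciferase at 10 nM with luciferin and ATP substrate; series mostly up to about 59 µM; 0% = DMSO and -100% = full luciferase inhibition by PTC124 control; nearly all actives have a fitted effect of over 70% in size.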 The procedure, abridged: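 Purified P. pyralis luciferase at 10 nM in 50 mM Tris Acetate (final), luminescence read within 5 minutes of enzyme addition to compounds. Activity normalised to PTC124 versus DMSO; concentration-response curves classed by r2, magnitude and activity.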

Test [13] in a line: S16 Schwann cell viability assay (CellTiter-Glo assay) (AID 624031).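 Further: cellular ATP luminescence as a viability measure; series mostly up to about 58 µM; plate controls were DMSO-treated cells for no effect and cell-free wells for full effect; nearly all actives have a fitted effect of over 70% in size.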 The procedure, abridged:
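Untransfected S16 rat Schwann cells; compound 24 h, 37 °C/5% CO2; CellTiter-Glo ATP luminescence. % activity vs no-cell wells and DMSO controls (0%); concentration-effect curves classed by r2, response magnitude, activity.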

The target in test [14] is Bile acid receptor (Homo sapiens) (UniProt Q96RI1). In words: qHTS assay for small molecule antagonists of farnesoid X receptor signaling (AID 588526; calls by dose curve; further: on the % scale 0 is the no-effect control and ±100 the full control effect). Summed up: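 Antagonist mode: titrated compounds tested against chenodeoxycholic acid stimulation (normalized to 50 uM CDCA and DMSO) in GeneBLAzer HEK293T cells for 16 h. Beta-lactamase read by CCF4 fluorescence; IC50 from Hill fits.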

The target of test [15] is Glucocorticoid receptor (Homo sapiens) (UniProt P04150). Kind of test: qHTS assay for small molecule antagonists of glucocorticoid receptor signaling (AID 588533; active means well fitted inhibition curve with a large enough effect in the signal ratio, with a control signal flat, not every such curve was filed as active; the % refers to the signal ratio). The procedure, abridged:
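Antagonist-mode qHTS: compound titrations added to GRE-bla HeLa cells, then dexamethasone 2 nM final; 18 h, 37 C. CCF4 FRET fluorescence normalized to dexamethasone and DMSO; IC50 from Hill fit.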

A short description of test [16]: qHTS assay for small molecule antagonists of peroxisome proliferator-activated receptor delta signaling (AID 588535; active means well fitted inhibition curve with a large enough effect in the signal ratio, with a control signal flat, not every such curve was filed as active; the % refers to the signal ratio;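 on max response: cells co-treated with a PPAR-delta agonist as stimulator during compound exposure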). The settings on record: HEK293T PPARd-UAS-bla, beta-lactamase FRET ratio, 18 h; 460 nm channel. Summed up:
(§1)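 Antagonist-mode beta-lactamase reporter (GeneBLAzer PPAR-delta-UAS-bla) in HEK293T cells, 2% charcoal/dextran FBS, 4000 cells/well. Compound titrations, 18 h at 37 C; CCF4 ratio read, IC50 and efficacy from Hill fits.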

Test [17] has as its target Peroxisome proliferator-activated receptor delta (Homo sapiens) (UniProt Q03181). Described as above. Summed up:
as §1

For test [18], the target named is Vitamin D3 receptor (Homo sapiens) (UniProt P11473). Kind of test: qHTS assay for small molecule agonists of vitamin D receptor signaling (AID 588543; calls by dose curve;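 further: 0% = DMSO basal and 100% = reference agonist control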). The procedure, abridged: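 GeneBLAzer VDR-UAS-bla HEK293T cells in 2% charcoal-stripped FBS medium were dosed with compound titrations for 16 h at 37 °C; CCF4 β-lactamase readout (405 nm ex, 460/530 nm em). EC50 and efficacy from Hill fits, normalized to 50 nM calcitriol (100%) and DMSO (0%).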

Test [19] has as its target Thyroid hormone receptor beta (Homo sapiens) (UniProt P10828). Kind of test: qHTS assay for small molecule agonists of thyroid hormone receptor beta signaling (AID 588545; calls by dose curve;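 further: 0% = DMSO only and 100% = 10 nM T3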). Summed up:
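TR-UAS-bla-GripTite HEK 293 cells in medium with 2% charcoal/dextran FBS, 0.1 mM NEAA and 1 mM sodium pyruvate were treated with titrated compounds for 18 hrs at 37 C. Beta-lactamase reporter was read with CCF4 dye (ex 405, em 460/530 nm); EC50 from Hill fits.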

The structures appear in SMILES notation. Records with an inconclusive call do not appear. Calls of active or inactive are those of the source. Unless noted, the call rests on the fitted dose curve; in most records, active means well fitted curve in the direction sought with a large enough effect; inconclusive means small, poorly fitted or top-dose-only effect, or another doubt; inactive means no such curve, though single readings can be large; an effect the other way counts as inactive or inconclusive.

Chain of Glucocorticoid receptor (Homo sapiens) (P04150 whole entry, looked up): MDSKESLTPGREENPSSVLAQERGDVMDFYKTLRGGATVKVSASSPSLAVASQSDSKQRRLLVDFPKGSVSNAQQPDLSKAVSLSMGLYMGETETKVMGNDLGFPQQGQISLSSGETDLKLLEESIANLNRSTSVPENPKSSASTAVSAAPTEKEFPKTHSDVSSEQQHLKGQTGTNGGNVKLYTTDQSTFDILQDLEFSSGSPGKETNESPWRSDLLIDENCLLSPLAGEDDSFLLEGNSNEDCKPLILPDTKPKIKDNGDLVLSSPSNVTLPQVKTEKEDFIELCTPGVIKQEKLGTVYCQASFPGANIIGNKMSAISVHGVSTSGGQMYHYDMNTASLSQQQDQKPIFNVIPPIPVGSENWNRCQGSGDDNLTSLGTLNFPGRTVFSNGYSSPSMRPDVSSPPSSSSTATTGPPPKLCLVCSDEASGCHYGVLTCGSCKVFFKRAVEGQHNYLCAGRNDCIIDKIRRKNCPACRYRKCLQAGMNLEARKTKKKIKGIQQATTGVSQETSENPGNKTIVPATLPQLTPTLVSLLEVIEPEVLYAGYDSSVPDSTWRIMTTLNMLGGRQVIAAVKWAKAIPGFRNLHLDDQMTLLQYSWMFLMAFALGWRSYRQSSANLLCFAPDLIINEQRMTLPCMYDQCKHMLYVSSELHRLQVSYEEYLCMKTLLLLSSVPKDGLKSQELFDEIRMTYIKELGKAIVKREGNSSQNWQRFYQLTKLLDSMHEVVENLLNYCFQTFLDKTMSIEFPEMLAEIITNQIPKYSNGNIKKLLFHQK
Chain of Luciferin 4-monooxygenase (Photinus pyralis) (P08659 whole entry, looked up): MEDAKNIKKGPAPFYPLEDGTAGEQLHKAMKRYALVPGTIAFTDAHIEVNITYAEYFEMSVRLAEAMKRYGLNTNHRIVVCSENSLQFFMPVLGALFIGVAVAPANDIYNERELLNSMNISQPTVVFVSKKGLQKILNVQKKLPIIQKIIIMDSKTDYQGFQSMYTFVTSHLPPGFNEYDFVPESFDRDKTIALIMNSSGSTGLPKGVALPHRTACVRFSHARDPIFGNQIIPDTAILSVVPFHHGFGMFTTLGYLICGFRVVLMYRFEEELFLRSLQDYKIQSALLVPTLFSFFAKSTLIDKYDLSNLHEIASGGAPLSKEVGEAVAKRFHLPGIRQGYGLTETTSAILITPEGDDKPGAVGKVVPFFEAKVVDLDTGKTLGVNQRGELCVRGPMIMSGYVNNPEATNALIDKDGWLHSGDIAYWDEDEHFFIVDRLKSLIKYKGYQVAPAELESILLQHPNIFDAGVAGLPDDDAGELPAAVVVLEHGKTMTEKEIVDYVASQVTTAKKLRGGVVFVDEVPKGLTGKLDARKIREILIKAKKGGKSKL
Chain of Peroxisome proliferator-activated receptor delta (Homo sapiens) (Q03181 whole entry, looked up): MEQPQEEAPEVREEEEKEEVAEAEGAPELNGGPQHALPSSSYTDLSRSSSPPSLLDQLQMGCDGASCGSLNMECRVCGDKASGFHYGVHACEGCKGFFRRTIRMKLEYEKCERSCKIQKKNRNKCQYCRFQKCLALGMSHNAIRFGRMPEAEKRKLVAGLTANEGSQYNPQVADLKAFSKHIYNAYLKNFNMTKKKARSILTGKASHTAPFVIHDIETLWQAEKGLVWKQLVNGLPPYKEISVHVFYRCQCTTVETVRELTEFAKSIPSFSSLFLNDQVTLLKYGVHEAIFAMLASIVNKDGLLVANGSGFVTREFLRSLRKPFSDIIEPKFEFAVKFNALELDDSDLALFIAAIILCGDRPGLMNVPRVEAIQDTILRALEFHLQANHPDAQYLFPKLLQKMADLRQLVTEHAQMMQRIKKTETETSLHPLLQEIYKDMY
Chain of Estrogen receptor (Homo sapiens) (P03372 whole entry, looked up): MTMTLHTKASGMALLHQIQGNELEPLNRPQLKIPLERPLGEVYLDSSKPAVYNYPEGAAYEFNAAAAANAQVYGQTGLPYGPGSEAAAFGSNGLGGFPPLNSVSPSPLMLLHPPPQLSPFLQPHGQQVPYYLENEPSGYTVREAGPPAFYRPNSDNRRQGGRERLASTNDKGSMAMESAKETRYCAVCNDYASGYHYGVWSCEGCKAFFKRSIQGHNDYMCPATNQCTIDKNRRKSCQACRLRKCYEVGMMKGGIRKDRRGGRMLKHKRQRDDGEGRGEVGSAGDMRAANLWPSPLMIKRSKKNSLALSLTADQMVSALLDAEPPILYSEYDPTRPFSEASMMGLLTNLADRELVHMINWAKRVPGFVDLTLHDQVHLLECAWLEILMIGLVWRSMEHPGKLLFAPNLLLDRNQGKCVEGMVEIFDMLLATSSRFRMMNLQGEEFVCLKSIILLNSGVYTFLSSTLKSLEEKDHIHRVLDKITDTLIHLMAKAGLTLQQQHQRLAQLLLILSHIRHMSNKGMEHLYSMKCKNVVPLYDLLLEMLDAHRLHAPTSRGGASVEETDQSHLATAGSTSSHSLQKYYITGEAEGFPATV
Chain of Vitamin D3 receptor (Homo sapiens) (P11473 whole entry, looked up): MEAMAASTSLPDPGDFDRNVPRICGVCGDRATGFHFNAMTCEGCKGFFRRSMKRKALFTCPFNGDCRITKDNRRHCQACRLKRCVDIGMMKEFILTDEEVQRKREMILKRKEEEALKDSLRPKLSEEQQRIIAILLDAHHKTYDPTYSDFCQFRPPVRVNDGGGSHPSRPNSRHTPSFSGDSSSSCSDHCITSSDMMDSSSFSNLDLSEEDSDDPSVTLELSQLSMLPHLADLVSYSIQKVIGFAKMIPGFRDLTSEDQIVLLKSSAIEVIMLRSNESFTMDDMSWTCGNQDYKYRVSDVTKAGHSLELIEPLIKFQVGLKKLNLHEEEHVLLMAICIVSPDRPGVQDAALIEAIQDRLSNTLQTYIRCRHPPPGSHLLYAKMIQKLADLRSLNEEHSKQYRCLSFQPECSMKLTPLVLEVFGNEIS
Chain of Voltage-gated inwardly rectifying potassium channel KCNH2 (Homo sapiens) (Q12809 whole entry, looked up): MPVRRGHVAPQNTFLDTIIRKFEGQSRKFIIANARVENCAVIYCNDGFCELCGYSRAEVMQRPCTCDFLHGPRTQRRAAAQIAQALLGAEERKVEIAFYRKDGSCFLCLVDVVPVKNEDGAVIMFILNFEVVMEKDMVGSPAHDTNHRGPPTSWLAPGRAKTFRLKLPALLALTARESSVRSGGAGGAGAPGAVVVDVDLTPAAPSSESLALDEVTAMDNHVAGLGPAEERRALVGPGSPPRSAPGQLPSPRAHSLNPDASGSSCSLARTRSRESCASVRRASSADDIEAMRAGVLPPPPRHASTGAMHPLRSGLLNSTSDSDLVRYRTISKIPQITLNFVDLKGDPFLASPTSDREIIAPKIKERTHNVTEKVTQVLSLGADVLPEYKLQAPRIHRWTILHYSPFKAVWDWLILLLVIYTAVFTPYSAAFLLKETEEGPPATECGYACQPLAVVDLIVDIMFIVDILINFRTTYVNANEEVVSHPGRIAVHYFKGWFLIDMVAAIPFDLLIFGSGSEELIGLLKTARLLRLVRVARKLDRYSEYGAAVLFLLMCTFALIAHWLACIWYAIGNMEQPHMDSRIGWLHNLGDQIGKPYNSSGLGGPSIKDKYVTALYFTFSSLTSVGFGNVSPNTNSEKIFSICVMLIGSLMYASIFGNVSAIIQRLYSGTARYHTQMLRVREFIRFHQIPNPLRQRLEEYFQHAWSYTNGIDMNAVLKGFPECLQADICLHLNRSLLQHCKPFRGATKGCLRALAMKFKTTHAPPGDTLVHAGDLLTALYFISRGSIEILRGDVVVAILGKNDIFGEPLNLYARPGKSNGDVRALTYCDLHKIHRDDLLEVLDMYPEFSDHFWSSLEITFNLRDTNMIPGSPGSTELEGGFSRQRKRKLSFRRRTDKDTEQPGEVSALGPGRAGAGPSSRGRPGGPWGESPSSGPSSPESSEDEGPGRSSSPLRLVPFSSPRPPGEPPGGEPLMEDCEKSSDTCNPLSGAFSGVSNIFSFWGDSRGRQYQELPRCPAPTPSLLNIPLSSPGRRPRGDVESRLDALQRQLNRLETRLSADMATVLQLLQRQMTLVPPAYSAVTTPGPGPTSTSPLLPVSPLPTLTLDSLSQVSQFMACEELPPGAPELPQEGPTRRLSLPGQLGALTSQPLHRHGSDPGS
Chain of Bile acid receptor (Homo sapiens) (Q96RI1 whole entry, looked up): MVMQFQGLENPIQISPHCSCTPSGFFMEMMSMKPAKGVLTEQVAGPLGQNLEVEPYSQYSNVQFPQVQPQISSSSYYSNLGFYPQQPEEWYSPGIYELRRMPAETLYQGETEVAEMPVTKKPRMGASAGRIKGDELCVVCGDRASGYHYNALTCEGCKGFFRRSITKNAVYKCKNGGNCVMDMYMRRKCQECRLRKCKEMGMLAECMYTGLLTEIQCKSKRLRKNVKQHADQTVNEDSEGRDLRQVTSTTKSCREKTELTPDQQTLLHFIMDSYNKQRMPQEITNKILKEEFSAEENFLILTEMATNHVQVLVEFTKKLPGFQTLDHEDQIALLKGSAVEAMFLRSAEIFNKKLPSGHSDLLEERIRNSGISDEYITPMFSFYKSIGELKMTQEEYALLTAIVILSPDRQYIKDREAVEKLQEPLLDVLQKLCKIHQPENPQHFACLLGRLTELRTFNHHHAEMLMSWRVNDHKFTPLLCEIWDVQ
Chain of Peroxisome proliferator-activated receptor gamma (Homo sapiens) (P37231 whole entry, looked up): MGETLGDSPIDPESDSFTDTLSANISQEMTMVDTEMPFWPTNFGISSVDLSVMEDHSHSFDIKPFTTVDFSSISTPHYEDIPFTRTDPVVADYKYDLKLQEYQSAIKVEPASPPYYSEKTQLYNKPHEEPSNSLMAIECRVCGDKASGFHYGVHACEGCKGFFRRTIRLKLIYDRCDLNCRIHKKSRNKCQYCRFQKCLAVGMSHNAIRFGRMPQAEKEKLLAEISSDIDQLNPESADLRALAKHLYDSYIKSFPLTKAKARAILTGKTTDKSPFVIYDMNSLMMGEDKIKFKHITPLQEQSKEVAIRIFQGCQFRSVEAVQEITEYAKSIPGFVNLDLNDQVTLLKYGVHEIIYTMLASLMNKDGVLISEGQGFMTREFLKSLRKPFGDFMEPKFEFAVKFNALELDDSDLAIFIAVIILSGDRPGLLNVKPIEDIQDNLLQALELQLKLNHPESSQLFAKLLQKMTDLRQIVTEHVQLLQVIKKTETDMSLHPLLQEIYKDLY

`Cc1cccc(Nc2cc(Cl)nc(SCC(=O)O)n2)c1C`: the call in test [1], in test [2], in test [3], in test [6] and in [7] was inactive. Besides, the results for the activation in test [4] and in [5] were 4.07% (inactive) and -9.26% (inactive), respectively. Besides, the max response is -6% in test [8] and -6.52% in test [9]. The activity change % (negative = inhibition) in test [10] is -2.88% (inactive). The Potency entry in test [11], in [12] and in [13] was “inactive” throughout.
As for `CC(O)CN(CCN(CC(C)O)CC(C)O)CC(C)O` (stereo unspecified), the outcome in test [14], in [15], in [17], in test [6], in test [7] and in test [18] was inactive. Besides, the activation in test [5] was -7.72% (inactive). Further, the max response in test [16] is 30%; in test [9] it was -7.75%. For the same molecule, the Potency result in test [11], in test [12] and in test [13] was “inactive” in each case.
`CC1(C)[C@@H]2CC[C@@]1(C)C(=O)C2`: the result in [1], in test [2], in [3], in test [15], in test [17] and in test [18] was inactive. Also, the outcome in test [19] was inactive. The activation in test [5] is 6.36% (inactive). In addition, the max response in test [16] is 5.89%; in [8], -8.55%; in [9], 1.15%. Moreover, the activity change % (negative = inhibition) in test [10] is -4.32% (inactive). In addition, the Potency result in test [11], in [12] and in [13] was “inactive” in each case.
Take `NC(N)=NCCC[C@H](N)C(=O)O`: the result in test [1] was inactive. Moreover, the Potency result in [11] was “inactive”.
For `[Cl][In]([Cl])[Cl]`, the molecule was called inactive in test [2], in test [3], in [17] and in [18]. Moreover, the max response in test [16] is 29.3%; in test [8], -5.94%; in test [9] it was -2.25%. Further, in test [10], the activity change % (negative = inhibition) is 2% (inactive). The Potency entry in [11] and in test [13] was “inactive” each time.
For the molecule `CC12CCC(CC1)C(C)(C)O2`, the molecule was classed as inactive in [2], in test [3], in test [14], in [15], in [17] and in test [6]. The call in [7] and in test [18] was inactive. The activation in test [5] was -0.499% (inactive). Further, the max response in test [16] is -10.6%; in test [8], -11.5%; in test [9], -6.73%. For the same molecule, the activity change % (negative = inhibition) in test [10] is 18.1% (inactive). Also, the Potency entry in test [11], in test [12] and in test [13] was “inactive” in each case.
For `O=C(O)CN1C(=O)c2cccc3cccc(c23)C1=O`, the molecule was classed as inactive in test [1]. Moreover, the Potency result in test [11], in test [12] and in test [13] was “inactive” in each case.
For the molecule `Nc1ccc(S(=O)(=O)Nc2nccs2)cc1`, the molecule was called inactive in test [2], in test [3], in test [15], in test [6] and in test [18]. Besides, the activation in test [5] was -6.26% (inactive). The values for the max response in test [8] and in test [9] were 11.3% and -9.52%, respectively. Also, the Potency entry in test [11], in [12] and in test [13] was “inactive” in each case.
With `O=C1c2c(O)cccc2Cc2cccc(O)c21`, the molecule was called inactive in [14], in test [15], in test [17], in test [6] and in [19]. Besides, the activation in test [5] was -1.63% (inactive). The values for the max response in test [16], in [8] and in test [9] were -22%, -24.2% and -14.8%, respectively. Besides, in [10], the activity change % (negative = inhibition) is 3.09% (inactive). Also, the Potency entry in test [11], in test [12] and in test [13] was “inactive” each time.

Source of the values: PubChem BioAssay (NCATS).
